# Experimental data as given in the supplement of paper PMC11732987, “Enantioselective OTUD7B fragment discovery through chemoproteomics screening and high-throughput optimisation” (Communications Chemistry, 2025).
# Unmarked numbers belong to inactive results.
# How the values were obtained:
# Assay in all cases: log2 ratio of Biotin-Ahx-Ub-VS probe labelling (fragment/DMSO); higher = less target engagement (more negative = stronger competition), active = hit call of the paper (q ≤ 0.05, log2 ratio ≤ -1)
# Details in all cases: compound concentration: 200 uM; treatment time: 3 h
# OTUD6B = target: T1, OTUD6B (UniProt Q8N6M0)
# T1 sequence (whole entry): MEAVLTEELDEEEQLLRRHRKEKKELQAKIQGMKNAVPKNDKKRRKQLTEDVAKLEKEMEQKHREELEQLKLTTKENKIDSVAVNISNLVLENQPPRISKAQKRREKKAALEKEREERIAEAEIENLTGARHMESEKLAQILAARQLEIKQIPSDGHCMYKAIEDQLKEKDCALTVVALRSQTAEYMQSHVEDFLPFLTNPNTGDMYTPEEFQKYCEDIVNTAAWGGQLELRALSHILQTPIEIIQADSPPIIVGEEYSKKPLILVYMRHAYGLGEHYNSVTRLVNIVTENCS
# Method in brief: (§1)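 Lysate from HEK293T cells, 495 µg per sample in Tris/CHAPS/IGEPAL buffer with protease inhibitors, was treated for 3 h in triplicate with fragment at 200 µM or vehicle. Biotin-Ahx-Ub-VS was next added at 0.5 µM final for 1 h. The labelled DUBs were enriched with NeutrAvidin, digested with LysC and trypsin, and run by diaPASEF LC-MS/MS, with values given as average log2 fragment/vehicle ratios by unpaired t-test on global-median-normalised Spectronaut quantities of proteins with ≥2 unique peptides.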
# OTUD7B = target: T2, OTUD7B (UniProt Q6GQQ9)
# T2 sequence (whole entry): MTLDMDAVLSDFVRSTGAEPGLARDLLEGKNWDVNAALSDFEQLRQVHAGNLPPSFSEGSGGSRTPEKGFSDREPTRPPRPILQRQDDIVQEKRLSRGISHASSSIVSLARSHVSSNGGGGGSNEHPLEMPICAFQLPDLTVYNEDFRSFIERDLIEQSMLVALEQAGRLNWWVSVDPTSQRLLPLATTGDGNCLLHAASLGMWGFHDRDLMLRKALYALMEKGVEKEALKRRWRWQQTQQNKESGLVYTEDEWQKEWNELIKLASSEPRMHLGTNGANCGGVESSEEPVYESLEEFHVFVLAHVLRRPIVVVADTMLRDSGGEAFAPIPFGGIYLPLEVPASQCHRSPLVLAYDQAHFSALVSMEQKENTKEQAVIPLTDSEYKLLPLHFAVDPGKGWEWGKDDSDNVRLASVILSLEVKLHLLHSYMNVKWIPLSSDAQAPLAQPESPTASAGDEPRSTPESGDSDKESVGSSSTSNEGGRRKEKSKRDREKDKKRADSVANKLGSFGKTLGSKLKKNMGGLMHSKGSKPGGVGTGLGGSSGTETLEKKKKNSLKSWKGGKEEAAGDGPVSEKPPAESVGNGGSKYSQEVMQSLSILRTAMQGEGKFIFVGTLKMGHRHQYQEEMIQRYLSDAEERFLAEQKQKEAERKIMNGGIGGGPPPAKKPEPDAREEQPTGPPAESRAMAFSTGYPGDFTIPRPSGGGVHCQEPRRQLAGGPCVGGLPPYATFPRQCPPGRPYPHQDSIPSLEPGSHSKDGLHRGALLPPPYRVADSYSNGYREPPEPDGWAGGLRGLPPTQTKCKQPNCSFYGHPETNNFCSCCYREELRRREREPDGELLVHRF
# Method in brief: as §1
# PRPF8 = PRPF8 (UniProt Q6P2Q9)
# Method in brief: as §1
# PSMD7 = target: T3, PSMD7 (UniProt P51665)
# T3 sequence (whole entry): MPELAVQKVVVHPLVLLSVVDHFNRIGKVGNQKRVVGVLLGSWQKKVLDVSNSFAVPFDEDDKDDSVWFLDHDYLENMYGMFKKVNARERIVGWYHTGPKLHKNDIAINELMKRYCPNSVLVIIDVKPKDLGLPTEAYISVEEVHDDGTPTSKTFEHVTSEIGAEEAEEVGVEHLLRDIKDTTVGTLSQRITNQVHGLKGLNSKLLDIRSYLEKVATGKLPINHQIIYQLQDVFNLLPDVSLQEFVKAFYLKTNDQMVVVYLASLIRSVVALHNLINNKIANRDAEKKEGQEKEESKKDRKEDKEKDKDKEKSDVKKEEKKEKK
# Method in brief: as §1
# UCHL1 = UCHL1 (UniProt P09936)
# Method in brief: as §1
# UCHL3 = target: T4, UCHL3 (UniProt P15374)
# T4 sequence (whole entry): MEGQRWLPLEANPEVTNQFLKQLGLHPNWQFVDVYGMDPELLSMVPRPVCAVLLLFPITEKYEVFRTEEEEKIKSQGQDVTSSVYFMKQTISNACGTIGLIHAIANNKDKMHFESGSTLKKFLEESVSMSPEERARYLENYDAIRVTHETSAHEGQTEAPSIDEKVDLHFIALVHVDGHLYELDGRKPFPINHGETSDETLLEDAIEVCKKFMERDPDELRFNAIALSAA
# Method in brief: as §1
# UCHL5 = target: T5, UCHL5 (UniProt Q9Y5K5)
# T5 sequence (whole entry): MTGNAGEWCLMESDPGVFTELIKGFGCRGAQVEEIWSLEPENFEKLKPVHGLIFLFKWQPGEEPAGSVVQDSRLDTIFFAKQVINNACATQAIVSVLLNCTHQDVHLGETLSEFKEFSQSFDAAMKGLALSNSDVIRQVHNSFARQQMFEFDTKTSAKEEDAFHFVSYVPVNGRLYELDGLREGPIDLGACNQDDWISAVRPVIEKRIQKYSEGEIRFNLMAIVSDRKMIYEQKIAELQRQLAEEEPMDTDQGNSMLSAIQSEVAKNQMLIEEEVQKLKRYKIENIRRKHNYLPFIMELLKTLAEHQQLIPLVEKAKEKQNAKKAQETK
# Method in brief: as §1
# USP10 = USP10 (UniProt Q14694)
# Method in brief: as §1
# USP15 = target: T6, USP15 (UniProt Q9Y4E8)
# T6 sequence (whole entry): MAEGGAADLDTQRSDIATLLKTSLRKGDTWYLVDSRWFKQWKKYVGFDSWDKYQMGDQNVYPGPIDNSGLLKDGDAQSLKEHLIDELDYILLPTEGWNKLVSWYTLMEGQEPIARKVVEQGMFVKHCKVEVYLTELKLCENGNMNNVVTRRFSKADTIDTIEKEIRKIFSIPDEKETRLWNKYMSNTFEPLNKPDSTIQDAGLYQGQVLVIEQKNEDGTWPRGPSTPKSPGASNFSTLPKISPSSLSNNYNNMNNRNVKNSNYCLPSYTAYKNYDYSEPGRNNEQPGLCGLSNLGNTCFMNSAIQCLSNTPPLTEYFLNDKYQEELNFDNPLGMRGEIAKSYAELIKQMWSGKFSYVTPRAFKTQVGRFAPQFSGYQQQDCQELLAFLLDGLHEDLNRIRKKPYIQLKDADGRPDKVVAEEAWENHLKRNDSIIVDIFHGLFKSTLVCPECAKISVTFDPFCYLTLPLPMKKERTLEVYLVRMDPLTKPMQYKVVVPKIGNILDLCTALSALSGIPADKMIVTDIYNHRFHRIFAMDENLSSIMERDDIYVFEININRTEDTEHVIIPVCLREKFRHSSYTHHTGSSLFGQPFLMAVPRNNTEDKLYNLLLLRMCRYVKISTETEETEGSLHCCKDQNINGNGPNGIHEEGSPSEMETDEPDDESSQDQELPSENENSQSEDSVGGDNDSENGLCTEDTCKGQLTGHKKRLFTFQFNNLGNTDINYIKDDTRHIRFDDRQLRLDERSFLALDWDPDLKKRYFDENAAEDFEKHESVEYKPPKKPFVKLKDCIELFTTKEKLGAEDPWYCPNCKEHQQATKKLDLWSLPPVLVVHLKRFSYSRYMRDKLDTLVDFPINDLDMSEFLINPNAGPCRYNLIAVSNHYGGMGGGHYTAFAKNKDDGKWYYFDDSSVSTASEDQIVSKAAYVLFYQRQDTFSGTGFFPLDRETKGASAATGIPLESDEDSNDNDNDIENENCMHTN
# Method in brief: as §1
# USP16 = USP16 (UniProt Q9Y5T5)
# Method in brief: as §1
# Sequence of USP16 (Q9Y5T5 whole entry, looked up): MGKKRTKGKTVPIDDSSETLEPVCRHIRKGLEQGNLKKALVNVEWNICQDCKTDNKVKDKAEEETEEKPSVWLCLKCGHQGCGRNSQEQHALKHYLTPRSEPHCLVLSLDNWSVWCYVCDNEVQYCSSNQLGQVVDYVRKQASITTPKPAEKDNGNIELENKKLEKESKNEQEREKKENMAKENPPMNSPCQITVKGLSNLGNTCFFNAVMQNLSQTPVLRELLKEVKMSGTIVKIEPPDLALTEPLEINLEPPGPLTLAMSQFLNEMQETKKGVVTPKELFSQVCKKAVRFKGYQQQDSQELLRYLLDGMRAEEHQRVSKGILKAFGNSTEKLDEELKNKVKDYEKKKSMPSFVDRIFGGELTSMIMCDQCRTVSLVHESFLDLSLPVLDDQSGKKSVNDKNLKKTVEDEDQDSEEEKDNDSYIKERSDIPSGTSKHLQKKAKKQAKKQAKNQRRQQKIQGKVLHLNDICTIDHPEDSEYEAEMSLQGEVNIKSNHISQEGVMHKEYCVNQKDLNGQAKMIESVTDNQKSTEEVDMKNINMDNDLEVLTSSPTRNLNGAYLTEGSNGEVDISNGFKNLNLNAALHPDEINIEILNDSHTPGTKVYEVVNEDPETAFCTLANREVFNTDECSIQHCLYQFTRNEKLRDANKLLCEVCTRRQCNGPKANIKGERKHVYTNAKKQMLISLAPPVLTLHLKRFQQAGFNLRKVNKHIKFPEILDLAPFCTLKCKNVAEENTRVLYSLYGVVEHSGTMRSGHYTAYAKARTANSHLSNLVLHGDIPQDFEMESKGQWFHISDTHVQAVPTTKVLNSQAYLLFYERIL
# Sequence of UCHL1 (P09936 whole entry, looked up): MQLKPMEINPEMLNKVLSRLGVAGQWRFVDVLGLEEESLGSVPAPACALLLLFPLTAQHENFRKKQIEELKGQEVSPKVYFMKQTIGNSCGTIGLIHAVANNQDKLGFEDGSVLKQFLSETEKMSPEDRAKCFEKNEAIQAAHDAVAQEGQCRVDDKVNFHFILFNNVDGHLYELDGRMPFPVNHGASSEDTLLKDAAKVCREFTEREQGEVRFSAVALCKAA
# Sequence of USP10 (Q14694 whole entry): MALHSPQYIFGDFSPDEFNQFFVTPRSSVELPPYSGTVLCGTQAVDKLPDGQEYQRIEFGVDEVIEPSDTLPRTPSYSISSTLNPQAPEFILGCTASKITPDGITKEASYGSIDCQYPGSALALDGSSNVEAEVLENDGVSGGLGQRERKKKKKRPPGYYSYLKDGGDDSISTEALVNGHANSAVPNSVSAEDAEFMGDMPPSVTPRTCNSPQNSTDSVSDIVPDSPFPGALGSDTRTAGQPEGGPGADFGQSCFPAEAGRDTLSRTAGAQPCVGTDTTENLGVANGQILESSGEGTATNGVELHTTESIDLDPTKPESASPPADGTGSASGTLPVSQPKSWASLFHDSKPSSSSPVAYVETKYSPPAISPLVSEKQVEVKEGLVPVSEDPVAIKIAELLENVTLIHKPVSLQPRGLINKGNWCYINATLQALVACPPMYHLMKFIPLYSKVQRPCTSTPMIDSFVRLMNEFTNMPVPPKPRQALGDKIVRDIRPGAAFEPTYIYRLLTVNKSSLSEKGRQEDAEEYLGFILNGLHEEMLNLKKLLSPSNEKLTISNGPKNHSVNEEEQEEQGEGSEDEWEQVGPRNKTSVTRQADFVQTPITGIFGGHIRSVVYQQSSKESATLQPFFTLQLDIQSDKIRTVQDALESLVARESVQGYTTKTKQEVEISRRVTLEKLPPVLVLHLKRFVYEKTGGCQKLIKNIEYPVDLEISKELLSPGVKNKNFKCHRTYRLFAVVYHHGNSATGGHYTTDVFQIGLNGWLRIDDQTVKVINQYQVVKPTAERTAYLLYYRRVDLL
smiles,measurement,setting,value
O=C(CCl)N1CCc2nc[nH]c2C1c1ccc(Cl)cc1 (stereo not given),log2 ratio of Biotin-Ahx-Ub-VS probe labelling,OTUD6B,-0.263
same,log2 ratio of Biotin-Ahx-Ub-VS probe labelling,OTUD7B,-1.05 (active)
same,log2 ratio of Biotin-Ahx-Ub-VS probe labelling,PRPF8,-0.0118
same,log2 ratio of Biotin-Ahx-Ub-VS probe labelling,PSMD7,-0.165
same,log2 ratio of Biotin-Ahx-Ub-VS probe labelling,UCHL1,-0.466
same,log2 ratio of Biotin-Ahx-Ub-VS probe labelling,UCHL3,0.28
same,log2 ratio of Biotin-Ahx-Ub-VS probe labelling,UCHL5,-0.221
same,log2 ratio of Biotin-Ahx-Ub-VS probe labelling,USP10,-0.161
same,log2 ratio of Biotin-Ahx-Ub-VS probe labelling,USP15,-0.182
same,log2 ratio of Biotin-Ahx-Ub-VS probe labelling,USP16,-0.287
